# Source: PubChem BioAssay (National Center for Advancing Translational Sciences (NCATS))
# Hits are enriched below; roughly 19% of the tested compounds scored in any of these assays.
# uPA surface inh: blocks generation of uPA at the cell surface; Potency, µM (titrated, usually from 38.3 µM), inactives show at the top dose activity change, negative = inhibition, most hits filed as inhibitors; 0.31% of 330,000 active; cell surface uPA generation assay, qHTS; AID 540303; active = well fitted inhibition curve with a large enough effect; inconclusive = small, poorly fitted or top-dose-only effect; inactive = no such curve, though single readings can be large or run the other way; tested in mouse RAW 264.7 cells; note: potency is the fitted concentration of half-maximal effect; nearly all actives have a fitted effect of over 55% in size
# HT1080 IDH1KD tx: toxicity to HT-1080 IDH1 knockdown cells (counter line); AID 686971; HT-1080 IDH1 knockdown viability, ATP luminescence, 48 h; Potency, µM (highest dose often 46.1 µM), inactives show top-dose activity, negative = toxicity, most hits filed as cytotoxic; 2% of 360,000 active;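 note: potency is the fitted concentration of half-maximal effect; 0% = DMSO wells and -100% = cell-free medium wells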
#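 In this qHTS, HT-1080 cells depleted of IDH1 are exposed for 48 h at 37 °C to compound titrations. Toxicity is scored from CellTiter-Glo luminescence, with DMSO as full viability and medium alone as none.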
# TDP1 cell noCPT: qHTS for Inhibitors of human tyrosyl-DNA phosphodiesterase 1 (TDP1): qHTS in cells in absence of CPT. Potency, µM (series often up to 46.2 µM), for the others: at the highest dose activity change, negative = growth inhibition, actives largely listed as inhibitors. 15% of 420,000 active. DT40 Tdp1-/- hTDP1 cells, no CPT, ATP luminescence, 48 h; note: potency is the fitted concentration of half-maximal effect; nearly all actives have a fitted effect of over 55% in size
#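 Growth of hTDP1-complemented DT40 Tdp1-knockout cells is measured by ATP luminescence after at least 48 hr compound exposure at 37 °C, with DMSO substituting for the 20 nM CPT used in the parallel screen.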
# IL-1B inflam inh: inhibitors of inflammasome signaling (IL-1 beta secretion); THP-1 LPS/ATP IL-1B secretion, AlphaLISA, 16 h; hits give low values; activity change, % at 57.5 µM; 4.7% of 360,000 active; in the data active = activity change below about -50%; inconclusive = mostly about -30% to -49%
#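 THP-1 cells pretreated 1 hr with compounds (up to 57.5 uM final), then stimulated with LPS (250 ng/mL final) plus ATP (1.25 mM final); secreted IL-1B measured by AlphaLISA after 16 hr, decreased signal indicating inhibition.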
# HT1080NT lethal: kills 2HG-producing HT-1080-NT fibrosarcoma cells. Potency, µM (doses to about 46.1 µM), without a hit: at the highest dose activity, negative = less viability, actives largely listed as cytotoxic. 1.6% of 360,000 active. HT-1080-NT fibrosarcoma viability, CellTiter-Glo ATP luminescence, 48 h;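 note: NT is the 2HG producing partner of a matched IDH1 knockdown line; potency is the fitted concentration of half-maximal effect; 0% = DMSO-treated cells and -100% = media-only wells without cells; nearly all actives have a fitted effect of over 55% in size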
#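 Fibrosarcoma NT cells, 750 per well in 5% FBS RPMI, were exposed to compound for 48 hours. Viability: CellTiter-Glo luminescence.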
# TDP1 cell CPT: DT40-hTDP1 cell growth loss with CPT; chicken DT40 Tdp1-/-;hTDP1 cells + 20 nM CPT, ATP luminescence, 48 h; Potency, µM (top dose mostly 46.2 µM), for the others: at the top dose activity change, negative = growth inhibition, usual class: inhibitors; 12% of 420,000 active; AID 686979; note: potency is the fitted concentration of half-maximal effect; nearly all actives have a fitted effect of over 55% in size
#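 Cell growth measured by CellTiter-Glo luminescence after a minimum 48 h, 37 C compound exposure with 20 nM CPT in Tdp1-knockout DT40 cells stably expressing hTDP1, seeded 400/well; qHTS titration format.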
# * hit, by the source's call; i = inactive; u = inconclusive; x = not tested or not shown. Unless noted, calls come from the whole dose curve; as a rule, active = well fitted curve in the direction sought with a large enough effect; inconclusive = small, poorly fitted or top-dose-only effect, or another doubt; inactive = no such curve, though single readings can be large; an effect the other way counts as inactive or inconclusive. Unless noted, % is set by controls: 0 for no effect and ±100 for the full control effect.
SMILES,uPA surface inh,HT1080 IDH1KD tx,TDP1 cell noCPT,IL-1B inflam inh,HT1080NT lethal,TDP1 cell CPT
CCc1nn(CC(=O)NCc2ccco2)c(=O)c2cc3cc(F)ccc3n12,x,x,-2%,x,x,-1%
O=C(N/N=C/c1ccco1)c1cc(-c2ccccc2)n[nH]1,-6%,10%,u,-3,25%,u
COc1ccc(-c2nnc(NC(=O)c3ccc(S(=O)(=O)N4CCCc5ccccc54)cc3)o2)cc1,-13%,11µM*,5.6µM*,15,11µM*,3.2µM*
Cc1cc(C(C)(C)C)ccc1OCCn1ccnc1,0%,-3%,u,29,-3%,u
CCOc1ccccc1NC(=S)Nc1ccc(S(N)(=O)=O)cc1,0%,-1%,-19%,16,-25%,7%
COc1ccc(OCC(=O)NCC(c2ccc(OC)cc2)N2CCOCC2)cc1 (configuration not stated),x,x,u,x,x,-15%
CCOC(=O)C1=C(N)n2c(s/c(=C\c3ccco3)c2=O)=C(C(=O)OCC)C1c1ccco1 (configuration not stated),x,7.9µM*,5µM*,8,16µM*,5.6µM*
CC1CN(C(=O)c2ccccc2Nc2ccc(SC(F)F)cc2)CC(C)O1 (configuration not stated),4%,-11%,-27%,0,21%,3%
N=c1c(C(=O)NCC2CCCO2)cc2c(=O)n3ccccc3nc2n1Cc1ccccc1Cl (configuration not stated),-5%,2%,1.3µM*,17,-9%,1.5µM*
COc1ccccc1N1CCN(C(=O)c2ccc(Cl)c(S(=O)(=O)NCc3ccco3)c2)CC1,-14%,7.1µM*,5µM*,-6,8.9µM*,5.6µM*
CCOc1ccc2nc(NC(=O)Cn3cnc4c3c(=O)n(C)c(=O)n4C)sc2c1,x,-30%,-10%,23,5%,-2%
Cc1ccc(-n2ncc(C(=O)NCCc3ccsc3)c2C2CCN(C(=O)OC(C)(C)C)CC2)cc1C,x,x,16µM*,x,x,16µM*
O=C(COc1ccccc1Br)Nc1ccccc1C(F)(F)F,-15%,2%,u,-2,16%,-2%
COc1ccccc1-c1cc2nc(C)c(CCC(=O)NCCc3ccc(SC)cc3)c(C)n2n1,x,x,21µM*,x,x,u
CN(CC(=O)Nc1ccccc1Cl)C(=O)COC(=O)c1nc(Cl)c(Cl)c(Cl)c1Cl,-28%,-14%,u,-67*,25%,u
CCOC(=O)c1ccccc1NC(=O)c1cnc(N2CCOCC2)c2ccccc12,x,x,16µM*,x,x,u
CCCCN(CC)C(=O)C1CCCN(c2ncnc3c2nc2n3CCCCC2)C1 (configuration not stated),x,x,21µM*,x,x,u
Cc1nn(Cc2c(Cl)cccc2Cl)c(C)c1NC(=O)c1sc2ccccc2c1Cl,10%,u,16µM*,7,u,18µM*
CCn1c2ccccc2c2cc(NC(=O)C(C)C)ccc21,-12%,-19%,26µM*,-23,-11%,u
COc1ccc(-c2ccc(/C=C3\C(=O)N(c4ccccc4)N=C3c3ccccc3)o2)c([N+](=O)[O-])c1,-2%,1%,21µM*,5,0%,u
COc1ccc(C)cc1NC(=O)N(C(C)C)C1CCN(C(C)=O)CC1,x,x,1%,x,x,18%
CN(CCC#N)C(=O)CSc1nnc(-c2c[nH]c3ccccc23)o1,11%,5%,1%,-9,6%,1%
COc1ccc(OC)c(/C=C/C(=O)N(C)CC(=O)Nc2ccc(C)cc2)c1,2%,-2%,10µM*,-4,7%,6.5µM*
